In PubChem BioAssay (Tox21):
“And” between values parts separate entries of the source, which are not always exact repeats. Identical values can stand only once. Inconclusive results are not listed. A number with no mark means an inactive call. The source made the active and inactive calls. Calls follow the shape of the dose curve; as a rule, active = well fitted cell-killing curve with a large enough effect in the repeat runs; inconclusive = weak or mixed curves, or effect the other way; inactive = flat fitted curve, though single readings scatter.

Experiment: qHTS assay to identify small molecule agonists of the androgen receptor (AR) signaling pathway in the presence of an antagonist - cell viability counter screen (AID 1259379); also: nearly all actives have a fitted effect of over 25% in size
Conditions: MDA-kb2 viability, CellTiter-Fluor, 16 h; series mostly up to 92.4 µM; activity change, negative = cytotoxicity: at the top concentration
From the text: National Center for Advancing Translational Sciences [NCATS]
NIH Chemical Genomics Center [NCGC]
U.S. Environmental Protection Agency [EPA]
National Institutes of Environmental Health Sciences [NIEHS]
National Toxicology Program [NTP]
U.S. Food and Drug Administration [FDA]
Androgen receptor (AR) is an important member of nuclear receptor family. Its signaling plays a critical role in AR-dependent prostate cancer and other androgen related diseases. Considerable attention has been given in the past decades to develop methods to study and screen for the environmental chemicals that have the potential to interfere with metabolic homeostasis, reproduction, developmental and behavioral functions. Therefore AR binding assay for screening against androgen agonists and antagonists can be used to identify potential endocrine disruptors.
MDA-kb2 cells (from ATCC, deposited by Wilson et al.) are human breast carcinoma cells that were stably transfected with a luciferase reporter gene under control of the MMTV promoter that contains response elements for both androgen receptor (AR) and glucocorticoid receptor (GR). This particular screening for measuring luciferase reporter gene activity using MDA-kb2 cells against Tox21 10K library compounds is a confirmation study on agonist mode screening in the presence of AR-antagonist compound (Nilutamide) at 3.0uM final concentration. The cytotoxicity of the compounds was tested in parallel by measuring the cell viability using CellTiter-Fluor assay system (Promega, Madison, WI) in the same wells.
Tox21 Assay Protocol Summary:
MDA-kb2 cells (cells cultured without CO2) were dispensed at 3,000 cells/well in 4uL of culture medium into white wall/solid-bottom 1536-well plates (Corning Life Sciences, Corning, NY) using a Multidrop Combi (Thermo Fisher Scientific Inc., Waltham, MA) dispenser. The assay plates were incubated at 37C and 0% CO2 for 5hr. One uL of 3.0uM (final concentration) Nilutamide or assay buffer was added using two separate tips of Flying Reagent Dispenser (FRD, Aurora Discovery, San Diego, CA). Then 23nL of compounds dissolved in DMSO at 15 concentrations and positive controls were transferred to the assay plates using a Pintool station (Wako, San Diego, CA). The assay plates were incubated at 37C and 0% CO2 for 16 hr. After 15hr incubation at 37C, 1uL/well CellTiter-Fluor reagent (Promega Corporation) was added to each well of the assay plates using FRD. After 1hr incubation at 37C and 0% CO2, the fluorescence signal was measured using a ViewLux plate reader (PerkinElmer, Shelton, CT).
% is scaled to controls: 0 for no effect and ±100 for the full control effect; potency is read from the fitted curve at half-maximal effect.

SMILES | activity change, negative = cytotoxicity | Potency
O=C(O)c1cccc(C(F)(F)F)c1 | 8.8% | 
CC(C)OC(=O)C(O)(CC(=O)O)CC(=O)O | -0.981% | 
C[C@H]1NCc2cc(-c3ccc4c(=O)c(C(=O)O)cn(C5CC5)c4c3OC(F)F)ccc21 | -2.32% [at 19 µM] | 
CCCCN(CCCC)CC(O)c1cc(Cl)cc2c1-c1ccc(Cl)cc1/C2=C/c1ccc(Cl)cc1 (stereo not given) | -13.6% [at 42.5 µM] | 
CC1(C)CC(O)CC(C)(C)N1 | -0.975% | 
S=c1nccc[nH]1 | 0.504% | 
Cc1cccc(C)c1NC(=O)c1ccc(N)cc1 | 4.08% [at 42.5 µM] | 
C#C[C@]1(OC(C)=O)CC[C@H]2[C@@H]3CCC4=C/C(=N/O)CC[C@@H]4[C@H]3CC[C@@]21CC | -3.81% [at 42.5 µM] | 
C=CCn1c(=O)n(CC=C)c(=O)n(CC=C)c1=O | -4.37% | 
CCCC1CCC(=O)CC1 | -2.21% | 
Oc1c(I)cc(Cl)c2cccnc12 |  | 48.5 µM (active)
CCC(COC(=O)CCS)(COC(=O)CCS)COC(=O)CCS | 0.0644% | 
CCCC(=O)OCCc1ccccc1 | -0.488% | 
Cc1ccc(O)c(N)c1 | -2.78% | 
Cc1nc2n(c(=O)c1CCN1CCC(c3noc4cc(F)ccc34)CC1)CCCC2 | -3.71% [at 42.5 µM] | 
OC[C@H]1O[C@H](O[C@H]2O[C@H](CO)[C@@H](O)[C@H](O)[C@H]2O)[C@H](O)[C@@H](O)[C@@H]1O | 0.0116% | 
CC(N=C(NC#N)Nc1ccncc1)C(C)(C)C (stereo not given) | 2.76% [at 42.5 µM] | 
CCC(CC)(CC(=O)Nc1cccc(/C=C/c2nc(C3CCC3)cs2)c1)C(=O)O | -0.151% [at 42.5 µM] | 
CCCCCCCCCCC[C@@H](C[C@@H]1OC(=O)[C@H]1CCCCCC)OC(=O)[C@H](CC(C)C)NC=O | -11% [at 42.5 µM] | 
COCCOc1cc2cc(C(=O)NC3CCN(C(C)C)CC3)n(CC(=O)Nc3ccc(Cl)cn3)c2cn1 | 3.05% | 

SMILES | activity change, negative = cytotoxicity | Potency
CCOC(=O)Cn1cccc1-c1nc(-c2ccc(OC)cc2)c(-c2ccc(OC)cc2)s1 | 1.64% [at 42.5 µM] | 
CCCCC(CC)COC(=O)CCCCC(=O)OCc1ccccc1 (stereo not given) | 0.714% | 
COc1cccc(OC)c1C(=O)O | 0.838% | 
CN(C)c1ccc(C(=C2C=CC(=[N+](C)C)C=C2)c2ccc(N(C)C)cc2)cc1 |  | 4.31 µM (active) and 13.7 µM (active) and 3.35 µM (active)
Cc1cc(C(C)(C)C)c(O)c(C)c1Cn1c(=O)n(Cc2c(C)cc(C(C)(C)C)c(O)c2C)c(=O)n(Cc2c(C)cc(C(C)(C)C)c(O)c2C)c1=O | -8.92% | 
CCC(C)n1ncn(-c2ccc(N3CCN(c4ccc(OC[C@H]5CO[C@](Cn6cncn6)(c6ccc(Cl)cc6Cl)O5)cc4)CC3)cc2)c1=O (stereo not given in full) | -1.04% [at 42.5 µM] | 
C=C(CC)C(=O)c1ccc(OCC(=O)O)c(Cl)c1Cl |  | 60.7 µM (active)
C=C(C)c1cccc(C(=C)C)c1 | -1.2% | 
COc1ccc(-c2coc3cc(O)ccc3c2=O)cc1 | 1.58% | 
O=C(O)c1cc(=O)c2ccccc2o1 | 2.01% [at 42.5 µM] | 
O=C(O)c1cc(-c2ccc(F)cc2F)ccc1O | 3.24% [at 42.5 µM] | 
CC(C)CCCCCOC(=O)CCS | -9.46% | 
CC(C)(c1cc(Br)c(OCC(Br)CBr)c(Br)c1)c1cc(Br)c(OCC(Br)CBr)c(Br)c1 (stereo not given) | 2.47% [at 42.5 µM] | 
OCC(F)(F)F | -0.741% | 
CC(=O)c1ccc(C(C)=O)cc1 | 0.661% | 
CN1CCC[C@@H]1CCO[C@](C)(c1ccccc1)c1ccc(Cl)cc1 |  | 29.8 µM (active)
C=C(C)C(=O)OCCCCCCCCCC | 1.51% | 
CCC(C)(CCC(C)C)C(=O)[O][Sn]([CH3])([CH3])[O]C(=O)C(C)(CC)CCC(C)C (stereo not given) | -8.19% | 
O=C1CCc2ccc(OCCCCN3CCN(c4cccc(Cl)c4Cl)CC3)cc2N1 |  | 26.6 µM (active)
Clc1nnc(Cl)c2ccccc12 |  | 15.3 µM (active)
